From PubChem BioAssay
KB-3-1 cytotox: kills parental KB-3-1 adenocarcinoma cells. KB-3-1 viability, CellTiter-Glo ATP luminescence, 72 h. Potency, µM (titrated, usually from 46.1 µM), hits mostly cytotoxic. actives 1.4% (n = 400,000). AID 1347075; note: % is set by controls: 0 for no effect and ±100 for the full control effect; nearly all actives have a fitted effect of over 60% in size
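KB-3-1 parental drug-naive adenocarcinoma cells in DMEM/10% FBS, incubated 72 h at 37 C with pin-transferred compounds across a concentration series. Viability by CellTiter-Glo luminescence; concentration-response curves fitted after normalization.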
RGS4 inhibitor: inhibitors of human regulator of G protein signaling 4. P49798. actives 0.039% (n = 390,000). Potency, µM (doses to about 114 µM), without a hit: at the top dose activity change, negative = inhibition, hits mostly inhibitors. Transcreener GDP fluorescence polarization, RGS4-accelerated GTP hydrolysis. AID 504845; note: % is set by controls: 0 for no effect and ±100 for the full control effect; nearly all actives have a fitted effect of over 75% in size
Target sequence (P49798 whole entry, looked up): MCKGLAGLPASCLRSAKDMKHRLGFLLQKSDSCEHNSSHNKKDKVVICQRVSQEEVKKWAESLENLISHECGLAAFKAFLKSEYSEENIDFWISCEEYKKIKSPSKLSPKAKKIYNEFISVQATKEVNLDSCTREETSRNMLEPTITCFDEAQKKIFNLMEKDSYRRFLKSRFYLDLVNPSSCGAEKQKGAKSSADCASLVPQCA
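MLSMR compounds (23 nl, pin-transferred) preincubated 10 min at room temperature with a 500nM (2x) first reagent, then RGS4 at 900nM (2x) plus Transcreener GDP mix added; fluorescence polarization (620/688 nm) read before and after 90 min at 30 °C.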
PTAP TSG101 blk: blocks PTAP/TSG101 interaction to inhibit HIV-1 budding; 340,000 tested, under 10 active; Q99816; Fluorescence polarization, FITC-PTAP peptide / Tsg101 binding; AID 493005; Potency, µM (series often up to 115 µM), inactives show at the top dose activity change, negative = inhibition, actives largely listed as inhibitors; active = well fitted inhibition curve with a large enough effect in the main read-out, with a control signal flat, not every such curve was filed as active; inconclusive = small, poorly fitted or top-dose-only effect, or effect the other way, or a change in a side signal; inactive = no such curve, though single readings can be large or run the other way; note: % of control where 0% means no effect
Target sequence (Q99816 whole entry, looked up): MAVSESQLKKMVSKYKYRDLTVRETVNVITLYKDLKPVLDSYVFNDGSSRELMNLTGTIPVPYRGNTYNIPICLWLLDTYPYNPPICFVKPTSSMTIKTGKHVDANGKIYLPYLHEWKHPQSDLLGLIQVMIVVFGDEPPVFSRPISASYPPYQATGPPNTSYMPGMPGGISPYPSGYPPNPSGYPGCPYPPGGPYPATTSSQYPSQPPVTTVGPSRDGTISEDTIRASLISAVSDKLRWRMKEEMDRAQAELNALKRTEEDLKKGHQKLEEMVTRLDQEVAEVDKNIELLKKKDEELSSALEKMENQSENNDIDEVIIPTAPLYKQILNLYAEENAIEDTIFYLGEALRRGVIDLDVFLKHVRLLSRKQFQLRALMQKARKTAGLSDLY
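Fluorescence anisotropy tracks displacement of a FITC-tagged PTAP peptide (50 nM) from the Tsg101 binding domain (10 uM), following a 20 min room-temperature incubation at pH 7.5.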
SW480 rerep: induces DNA re-replication in SW480 colon adenocarcinoma cells; SW480 DNA re-replication, Hoechst DNA content imaging, 48 h; Potency, µM (top dose mostly 46.1 µM), for inactives: top-dose re-replication activation, actives largely listed as activators; actives 1.8% (n = 340,000); note: % of control where 0% means no effect; nearly all actives have a fitted effect of over 55% in size
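Compounds, transferred as 23 nL by pin tool, were incubated with cells for 48 hr; DNA content per nucleus was then quantified by Hoechst staining and fluorescence plate imaging.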
KB-V1 cytotox: kills drug-selected multidrug resistant KB-V1 cells; AID 1347076; KB-V1 MDR cells viability, CellTiter-Glo, 72 h; Potency, µM (doses to about 46.1 µM), actives largely listed as cytotoxic; actives 3.4% (n = 400,000); note: % is set by controls: 0 for no effect and ±100 for the full control effect; nearly all actives have a fitted effect of over 60% in size
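Cytotoxicity via CellTiter-Glo luminescence after 72 h compound exposure at 37 degrees C. Cells: drug-selected KB-V1 line, DMEM phenol-red free plus 10% FBS. Compounds tested at multiple concentrations; normalized data fitted to concentration-effect curves.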
MCF10A rerep: DNA re-replication induction in MCF 10a cells | MCF 10A DNA re-replication, Hoechst nuclear intensity, 48 h | Potency, µM (titrated, usually from 46.1 µM), inactives show at the top dose activity, positive = re-replication, actives largely listed as activators | actives 2.9% (n = 350,000) | AID 624296; note: % of control where 0% means no effect; nearly all actives have a fitted effect of over 50% in size
Starred values were filed as active, the others as inactive; i = inactive; ? = inconclusive; / = not tested or not shown; [ ] = another dose, or the depositor's remark. Rows were chosen to be rich in hits. Some 6.6% of all compounds tested hit in one or more screens of this group. Unless noted, calls come from the whole dose curve; as a rule, active = well fitted curve in the direction sought with a large enough effect; inconclusive = small, poorly fitted or top-dose-only effect, or another doubt; inactive = no such curve, though single readings can be large; an effect the other way counts as inactive or inconclusive. Potency is the fitted concentration of half-maximal effect.

SMILES	KB-3-1 cytotox	RGS4 inhibitor	PTAP TSG101 blk	SW480 rerep	KB-V1 cytotox	MCF10A rerep
COCc1cc(=O)[nH]c(Nc2nc(C)c3ccccc3n2)n1	?	43%	-1%	?	21µM*	?
O=C(COc1ccc2c(c1)CCC2)N1CCN(c2cccc(C(F)(F)F)c2)CC1	i	-12%	0%	0%	i	-8%
Cc1cc(C(=O)CN2C(=O)c3cccc(N)c3C2=O)c(C)n1Cc1cccs1	i	-31%[11.4 µM]	-5%	?	i	2.6µM*
O=C(c1cccs1)N1CCCc2cc(NS(=O)(=O)c3ccc(Br)cc3)ccc21	?	15%	/	/	?	/
O=Nc1nc2ncccn2c1-c1ccccc1	i	?	0%	9.2µM*	?	13µM*
C#CCOc1ccc(/C=C2\SC(=S)N(Cc3cccnc3)C2=O)cc1	21µM*	-6%	-1%	15µM*	?	21µM*
CCc1ccc(-n2c(=O)c3sc4ccccc4c3n(Cc3cccc(F)c3)c2=O)cc1	i	3%	/	/	i	/
Cc1ccc2cc(COC(=O)C3CCCO3)c(=O)[nH]c2c1 (centres undefined)	?	-15%	-9%	-5%	12µM*	-2%
CCOc1cc(C)c(S(=O)(=O)NC2CC(C)(C)NC(C)(C)C2)cc1C	i	-4%	-3%	-8%	i	2%
C/C(=C\C(=O)c1ccc(Br)cc1)Nc1ccc(Cl)cc1	i	18%	1%	2%	i	9%
COc1ccc(NC(=O)/C(C#N)=C\c2cc(C)n(-c3ccc4c(c3)OCO4)c2C)cc1	?	2%	3%	10µM*	2.1µM*	5.2µM*
Cc1ccc(-c2nc3sc(CCNC(=O)c4ccc(F)c(F)c4)c(C)n3n2)cc1	i	-24%	/	/	i	/
CCOC(=O)c1sc2nc(C(C)C)c3c(c2c1N)CCC3	i	11%	1%	18µM*	?	3.7µM*
Cc1ccccc1NC(=O)c1ccccc1OCC(=O)Nc1ccc(Br)cc1	i	/	/	/	i	/
CCOC(=O)c1c(Nc2cc(C)cc(C)c2)nnc(-c2ccccc2)c1-c1ccccc1	i	3%	/	/	i	/
OC(COc1ccc(CNCCc2ccccc2F)cc1)CN1CCCCC1 (centres undefined)	i	28%[56.9 µM]	-6%	?	i	18µM*
Cc1nc(-c2cccnc2)sc1C(=O)Nc1ccc(Cl)cc1	i	9%	-1%	-8%	18µM*	10%
C[C@H](c1ccccc1)N1C[C@H](COCc2ccccc2)Oc2cc(N3CC[C@@H](O)C3)ccc2S1(=O)=O	i	/	/	/	23µM*	/
Cc1ccc(N(Cc2cccs2)C(=O)c2ccco2)cc1	/	-19%	/	/	/	/
CCOc1ccc(OCc2ccc(C(=O)N/N=C(\C)c3ccccn3)cc2)cc1	?	-12%	0%	?	?	?
CCc1nc(SCC(=O)N2c3ccccc3Sc3ccccc32)c2ccccc2n1	i	-9%	-9%	8%	8.2µM*	5%
CCOc1ccc(C(=O)Nc2ccc(-c3nn[nH]n3)cc2)cc1[N+](=O)[O-]	i	/	/	/	?	/
Cc1cc(/C=C/c2c(C)cnc3ccccc23)ccc1N(C)C	?	/	/	/	16µM*	/
CC1CCC/C=C/C(=O)c2c(O)cc(O)cc2CC(=O)O1 (centres undefined)	10µM*	-5%	-1%	?	?	1µM*
COc1ccc(S(=O)(=O)n2nc(OCc3cccs3)cc2N)cc1	i	-19%	-1%	-14%	21µM*	12%
SMILES	KB-3-1 cytotox	RGS4 inhibitor	PTAP TSG101 blk	SW480 rerep	KB-V1 cytotox	MCF10A rerep
Cc1cccc2c(=O)cc(C)n(CC(=O)N3CCCCC3)c12	i	0%	-7%	-4%	16µM*	3%
Cc1ccc(N(Cc2cc3ccccc3[nH]c2=O)S(C)(=O)=O)cc1	i	-10%	1%	1%	i	5%
Cc1ccc(S(=O)(=O)N(CC(=O)NC2CCCCCC2)c2ccccc2F)cc1	i	6%	-3%	-7%	i	12%
COc1ccc(/C(N)=N/OC(=O)N2CCOCC2)cc1	i	-17%	-3%	?	i	21µM*
CCN1/C(=C/c2ccc3cc(C)ccc3[n+]2CC)Sc2cc(C)c(C)cc21	1.8µM*	-35%	3%	?	?	-2%[9.22 µM]
Cc1nn(-c2ccccc2)c(C)c1-c1nnc(-c2c(C)nn(-c3ccccc3)c2C)o1	i	-53%	1%	-13%	9.2µM*	0%
Cc1cc2c(cc(C(=O)OC(C(=O)NCC3CCCO3)C(C)C)n2C)o1 (centres undefined)	i	8%[11.4 µM]	-5%	5%	i	14%
COc1cc(C(=O)Nc2nnc(CC(C)(C)C)s2)c([N+](=O)[O-])cc1OC	i	21%	0%	12%	21µM*	-3%
CCNC(=S)NNC(=O)c1cc(-c2ccccc2C)nc2ccccc12	i	-12%	-6%	-3%	16µM*	19%
CCC(=O)NC(c1cccs1)c1ccc2cccnc2c1O (centres undefined)	i	-11%	0%	?	?	22%
O=C1NC(=S)NC1=Cc1ccc(O)cc1	i	-7%	1%	-20%	i	-19%
O=C(NNC(=O)c1ccccc1OCc1ccc(F)cc1)c1ccccc1O	/	-18%	2%	3.3µM*	/	-3%
Cc1cc(C)cc(NC(=O)[C@H](Cc2c[nH]c3ccccc23)NC(=O)[C@@H]2Cc3ccccc3CN2)c1	i	-17%	3%	18µM*	?	21µM*
COc1ccc(Cn2cc(C(=O)c3ccc(C)c(C)c3)c(=O)c3ccccc32)cc1	i	-25%	/	/	i	/
O=C(CN1CCN(S(=O)(=O)c2ccc(F)c(Cl)c2)CC1)N1CCc2ccccc2C1	i	-16%	-3%	-1%	9.2µM*	13%
CCOC(=O)c1c(NC(=O)c2ccc(Cl)cc2)csc1C	i	-7%	0%	-66%	9.2µM*	-58%
Cc1nn(-c2ccccc2)c2sc(C(=O)NNC(=O)COc3cccc4ccccc34)cc12	?	1%	-6%	?	18µM*	23µM*
CCCCCCCCCCCCCCCC(C)C1=NCCN1 (centres undefined)	i	/	/	/	i	/
O=C(O)COc1nn(Cc2ccccc2)c2ccccc12	/	/	/	-3%	/	0%
